Bioassay records (PubChem BioAssay)
Rab9 prom act: activators of Rab9 promoter | Potency, µM (titrated, usually from 9.22 µM), usual class: activators | hit rate 2.8% among 320,000 | AID 485297 | Huh7 Rab9 promoter-luciferase reporter, luminescence, 24 h; further: nearly all actives have a fitted effect of over 60% in size
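Stable Rab9-luc Huh7, 1500 cells/well, 2 h settle; cmpd in DMSO, 24 h, 37 °C/5% CO2; luciferase reagent 10 min RT; luminescence.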
ELG1 DNA repair: inhibitors of ELG1-dependent DNA repair in HEK293T cells; HEK293T ELG1-luciferase reporter, luminescence, 16 h; DNA damage induced by 5-fluorouridine; Potency, µM (series often up to 46.1 µM), hits mostly inhibitors; hit rate 2.3% among 330,000; AID 504467; further: nearly all actives have a fitted effect of over 55% in size
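DMSO vehicle served as the neutral condition. Each well held 2,000 cells given 5-fluorouridine plus compound; after 16 hr at 37 °C/5% CO2, ONE-Glo was added and luciferase measured 30 min later.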
ELG1 genotoxic: induces genotoxicity in HEK293T cells with luciferase-tagged ELG1; HEK293T ELG1-luciferase reporter, luminescence, 16 h; Potency, µM (series often up to 46 µM), usual class: activators; AID 504466; hit rate 1.3% among 330,000; further: nearly all actives have a fitted effect of over 60% in size
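HEK293T cells expressing luciferase-tagged ELG1 were exposed to compound or DMSO vehicle for 16 hr at 37 °C and 5% CO2. Luciferase activity was then measured with ONE-Glo after 30 min at room temperature.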
FLuc counter: counter-screen for miR-21 project: firefly luciferase inhibitors or activators | AID 588342 | hit rate 6.9% among 360,000 | P08659 | Potency, µM (highest dose often 57.5 µM), most hits filed as inhibitors | purified FLuc, Km substrates, luminescence inhibition; further: nearly all actives have a fitted effect of over 55% in size
Target sequence (P08659 whole entry, looked up): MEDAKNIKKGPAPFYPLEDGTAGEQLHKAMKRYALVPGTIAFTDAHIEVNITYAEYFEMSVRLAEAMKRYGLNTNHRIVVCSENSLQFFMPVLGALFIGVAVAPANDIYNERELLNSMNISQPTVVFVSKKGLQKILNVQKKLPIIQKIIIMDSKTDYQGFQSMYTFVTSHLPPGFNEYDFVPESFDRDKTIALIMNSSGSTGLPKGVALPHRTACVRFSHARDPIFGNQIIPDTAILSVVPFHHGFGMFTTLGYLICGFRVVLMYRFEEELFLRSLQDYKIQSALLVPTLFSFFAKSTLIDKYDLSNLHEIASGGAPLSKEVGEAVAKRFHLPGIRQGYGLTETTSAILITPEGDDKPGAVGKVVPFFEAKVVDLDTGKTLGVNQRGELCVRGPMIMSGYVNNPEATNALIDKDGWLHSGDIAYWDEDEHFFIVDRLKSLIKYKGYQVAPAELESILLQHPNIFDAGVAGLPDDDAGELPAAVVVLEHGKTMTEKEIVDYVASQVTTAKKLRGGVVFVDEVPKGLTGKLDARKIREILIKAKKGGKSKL
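Purified P. pyralis luciferase, 10 nM final, with Km-level 10 uM D-luciferin and 10 uM ATP in 50 mM Tris acetate pH 7.5, 10 mM Mg acetate, 0.01% Tween-20, 0.05% BSA; 6-point qHTS titration about 60 µM downward; luminescence read.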
SMN2 splice up: SMN2 splice variant enhancement; Potency, µM (top dose mostly 46.1 µM), hits mostly activators; HEK293 SMN2-luciferase splicing reporter, luminescence, 30-36 h; hit rate 2.8% among 210,000; further: nearly all actives have a fitted effect of over 55% in size
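HEK293 cells carry an SMN2 minigene-luciferase reporter in which exon 7 inclusion puts luciferase in frame. Cells were seeded at 2000 cells/well, attached for 10-12 hours, then exposed to compounds for 30-36 hours at 37C before ONE-Glo luminescence.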
NPC1 promoter act: activators of NPC1 promoter; Huh7 NPC1 promoter luciferase reporter, 24 h; hit rate 2.4% among 320,000; Potency, µM (titrated, usually from 9.22 µM), actives largely listed as activators; further: nearly all actives have a fitted effect of over 60% in size
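Luminescence read-out of NPC1 promoter-driven luciferase in stably transfected Huh7 cells; compounds delivered in DMSO and left 24 h at 37C, 5% CO2, qHTS titration format.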
Of the large screens only hits and unclear results are named; the others gave an inactive call. Sampled rows, rich in hits. Any-hit rate of the full collection: about 9.4%. The call rests on the fitted dose curve; in most records, active means well fitted curve in the direction sought with a large enough effect; inconclusive means small, poorly fitted or top-dose-only effect, or another doubt; inactive means no such curve, though single readings can be large; an effect the other way counts as inactive or inconclusive.

O=C(O)c1cccc([N+](=O)[O-])c1	none (no result: Rab9 prom act, ELG1 DNA repair, ELG1 genotoxic, FLuc counter, NPC1 promoter act)
O=C(NCc1cccc(Br)c1)c1ccc(-n2cnc3cccnc32)cc1	none (no result: Rab9 prom act, ELG1 DNA repair, ELG1 genotoxic, SMN2 splice up, NPC1 promoter act)
Cc1cc(=O)oc2cc(NC(=S)NNC(=O)c3c(Cl)cnn3C)ccc12	Rab9 prom act 0.89µM, ELG1 DNA repair inconclusive, ELG1 genotoxic inconclusive, FLuc counter 1.5µM, NPC1 promoter act 0.45µM (no result: SMN2 splice up)
Cc1ccc2c(c1Br)/C(=N/N1C(=O)c3ccccc3C1=O)C(=O)N2	ELG1 DNA repair inconclusive, FLuc counter 2.39µM
CC(=C/c1ccc(C(C)C)cc1)/C=N/NC(=O)CSc1ccccn1	Rab9 prom act 2.8µM, ELG1 DNA repair inconclusive, ELG1 genotoxic inconclusive, FLuc counter inconclusive, NPC1 promoter act inconclusive
CCOC(=O)c1cc(C)n(CC2CCC(C(=O)Nc3ccc(C(C)=O)cc3)CC2)c1C (stereo not drawn)	none (no result: Rab9 prom act, ELG1 DNA repair, ELG1 genotoxic, SMN2 splice up, NPC1 promoter act)
O=C(Nc1nc2ccc(S(=O)(=O)N3CCOCC3)cc2s1)c1cccs1	FLuc counter 19µM (no result: SMN2 splice up)
c1coc(CNc2nc3ccccc3s2)c1	Rab9 prom act inconclusive, ELG1 DNA repair inconclusive, ELG1 genotoxic inconclusive, FLuc counter 7.6µM, NPC1 promoter act 1.6µM (no result: SMN2 splice up)
CC(=O)c1cc(C(=O)Nc2ccc3ccccc3c2)c(C)o1	none (no result: SMN2 splice up)
Cc1cc(C(=O)Nc2nnc(C3CCCCC3)s2)cs1	Rab9 prom act 1.6µM, ELG1 DNA repair inconclusive, ELG1 genotoxic inconclusive, NPC1 promoter act inconclusive
Cc1c(NC(=O)c2cccs2)cccc1-c1nc2ccccc2s1	FLuc counter 4.3µM
CCc1ccc(Nc2ncnc3nc[nH]c23)cc1	Rab9 prom act 2µM, ELG1 DNA repair inconclusive, ELG1 genotoxic inconclusive, FLuc counter 11µM, NPC1 promoter act 2.2µM (no result: SMN2 splice up)
Cc1cc(Br)ccc1SCC(=O)N1CCN(S(=O)(=O)c2ccccc2)CC1	Rab9 prom act inconclusive, ELG1 DNA repair inconclusive, ELG1 genotoxic 16.4µM, FLuc counter 13.5µM, NPC1 promoter act inconclusive (no result: SMN2 splice up)
Cc1cc(C)c2nc(N3CCC(C(=O)NCCCN4CC(C)CC(C)C4)CC3)sc2c1 (stereo not drawn)	ELG1 DNA repair inconclusive, FLuc counter inconclusive
COc1ccc(-n2nc([N+](=O)[O-])c(=NCCCN3CCCC3=O)n2O)cc1	Rab9 prom act 1.6µM, ELG1 DNA repair inconclusive, ELG1 genotoxic inconclusive, NPC1 promoter act inconclusive
COc1ccc(NC(=O)CSc2ccc3nnc(-c4ccccn4)n3n2)cc1	none (no result: SMN2 splice up)
O=C(N/N=C/c1cccc(O)c1)c1cc(-c2ccccc2)nc2ccccc12	ELG1 DNA repair inconclusive, FLuc counter 11µM (no result: SMN2 splice up)
CC(=O)Nc1ccc(CN2CCCN(C)CC2)cc1	none (no result: SMN2 splice up)
CC=C1C2C=C(C)CC1(N)c1ccc(=O)[nH]c1C2 (stereo not drawn)	none (no result: Rab9 prom act, ELG1 DNA repair, ELG1 genotoxic, FLuc counter, NPC1 promoter act)
Cc1cc(C)c2nc(N3CCCC(C(=O)NCCN4CCOCC4)C3)sc2c1 (stereo not drawn)	ELG1 DNA repair inconclusive, ELG1 genotoxic inconclusive, FLuc counter 13µM, SMN2 splice up 16µM, NPC1 promoter act inconclusive
CCn1c(C)cc(/C=C2\NC(=O)N(Cc3ccc(Cl)cc3)C2=O)c1C	none
COc1ccc(C(C)=O)cc1CSc1nnc(Nc2ccc(C)cc2)s1	ELG1 DNA repair inconclusive
CSc1ncc(C(=O)Nc2c(C)cccc2C)c(-c2ccccc2)n1	none (no result: Rab9 prom act, ELG1 DNA repair, ELG1 genotoxic, SMN2 splice up, NPC1 promoter act)
O=C(N/N=C/c1cccc([N+](=O)[O-])c1)c1cc(-c2ccccc2)nc2ccccc12	none
O=C(N/N=C/c1cc([N+](=O)[O-])ccc1Cl)c1cnccn1	none (no result: SMN2 splice up)
Cc1ccc(C(=O)COC(=O)c2cccc(NC(=O)c3ccc([N+](=O)[O-])cc3[N+](=O)[O-])c2)cc1	Rab9 prom act 1.4µM, ELG1 DNA repair inconclusive, ELG1 genotoxic inconclusive, FLuc counter 0.11µM, SMN2 splice up inconclusive, NPC1 promoter act 0.4µM
Cc1ccc(-c2noc(CCC(=O)Nc3ccc(F)cc3Cl)n2)cc1	none (no result: Rab9 prom act, ELG1 DNA repair, ELG1 genotoxic, NPC1 promoter act)
Cc1nn(-c2ccccc2)c(C)c1/C=N/NC(=O)CSc1nc2ccccc2c(=O)n1-c1ccc(Br)cc1	none
CN(C)Cc1nc2ccccc2c(=O)n1Cc1nc(C(C)(C)C)cs1	ELG1 DNA repair inconclusive
O=C(Nc1ccccn1)c1ccc2c(c1)S(=O)(=O)c1ccccc1C2=O	ELG1 DNA repair inconclusive
COC(=O)c1c(-c2ccc(F)cc2)csc1NC(=O)C1CCCO1 (stereo not drawn)	FLuc counter 26.9µM
O=[N+]([O-])c1ccc(O)c(/C=N/Nc2nc3ccccc3[nH]2)c1	ELG1 DNA repair inconclusive, ELG1 genotoxic 18.4µM, FLuc counter inconclusive
